The source made the active and inactive calls. The rule behind the calls is not given here.
Assay: SV40 cytopathic effect inhibition and cytotoxicity, confirmation, SV40 T antigen inhibitor project, BSC cells (AID 2615)
Conditions: BSC cells SV40 infection, CPE inhibition; viability, at 100 µM, stronger effect = lower value

COc1ccc(CC2NCCc3cc(OC)c(OC)cc32)cc1OC (configuration not stated)
outcome: inactive
viability: 201%

Reference: PubChem BioAssay AID2615 (Southern Research Specialized Biocontainment Screening …, 2010)
